The panel holds about 83,000 compounds, 20% with a hit somewhere; the sample as a whole holds those more often.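 The test compound was applied at a single concentration to cells in 96-well plates for 48 hours, and percent growth was recorded.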 Active and inactive are the calls of the source. Rule for the calls: active = growth percent below 10; inactive = the rest.
Key:
Assay in all cases: NCI-60 one-dose screen, 48 h (100 = growth as untreated, 0 = no growth, -100 = all killed)
Settings in all cases: 10 µM unless noted
[1] = test system: NCI-H23 lung
[2] = test system: NCI-H226 lung
[3] = test system: NCI-H322M lung
[4] = test system: HOP-62 NSCLC
[5] = test system: NCI-H460 lung
[6] = test system: HOP-92 NSCLC
[7] = test system: NCI-H522 lung
[8] = test system: A549/ATCC NSCLC
[9] = test system: 786-0 renal
[10] = test system: COLO 205 colon
[11] = test system: DU-145 prostate
[12] = test system: K-562 leukemia
[13] = test system: MALME-3M melanoma
[14] = test system: MDA-MB-231 breast
[15] = test system: RXF 393 renal
[16] = test system: SF-268 CNS
[17] = test system: SF-295 CNS
[18] = test system: SF-539 CNS
[19] = test system: UACC-257 melanoma
[20] = test system: M14 melanoma

Measured: growth

NC1=C(Br)C(=O)c2ncccc2C1=O
inactive: [2] 90.4% | [3] 34.9% | [6] 34.5% | [9] 11.4% | [10] 37.9% | [14] 19.2% | [15] 13.5%
active: [1] -46% | [4] -73.1% | [5] -73.9% | [7] -59.1% | [8] -52.6% | [11] -57.8% | [12] -44.2% | [13] -85.9% | [16] -43.9% | [17] -84.3% | [18] -91.5% | [19] -58.4% | [20] -88.7%

CN1CSC(=S)N(Cc2ccccc2)C1
active: [7] -25.6%
inactive: [1] 83.9% | [2] 104% | [3] 102% | [4] 108% | [5] 108% | [6] 69.4% | [8] 107% | [9] 100% | [10] 113% | [11] 110% | [12] 49.9% | [13] 99.3% | [14] 90.7% | [15] 83.1% | [16] 105% | [17] 106% | [19] 84.3% | [20] 92%

CC(C)(C)c1ccc(O)c(-c2ccccc2)c1
inactive: [1] 105% | [2] 122% | [3] 104% | [4] 112% | [5] 112% | [6] 94.5% | [7] 83.5% | [8] 109% | [9] 109% | [10] 105% | [11] 115% | [12] 105% | [13] 130% | [14] 120% | [15] 112% | [16] 105% | [17] 126% | [18] 108% | [19] 90.1% | [20] 121%

O=C(/C=C/C(Cl)(Cl)Cl)Nc1ccc(Cl)cc1
active: [7] -51.6%
inactive: [1] 81.5% | [2] 106% | [3] 126% | [4] 125% | [5] 115% | [6] 82.1% | [8] 103% | [9] 109% | [10] 98.6% | [11] 97.7% | [12] 65.7% | [13] 121% | [14] 113% | [15] 87% | [16] 112% | [17] 115% | [18] 103% | [19] 102% | [20] 105%

CN=C(N)N/N=C(\c1ccccc1)c1ccc(Br)cc1
inactive: [1] 21% | [2] 15.6% | [6] 32.2% | [9] 13.4% | [13] 25.9% | [16] 11.9% | [19] 47.2%
active: [3] 0.506% | [4] 8.02% | [5] 6.18% | [7] -29.9% | [8] 9.47% | [10] -55.6% | [11] -9.2% | [12] -6.02% | [14] -9.39% | [15] -0.626% | [17] -46% | [18] -19.2% | [20] -13.1%

CN1CCC(CN2c3ccccc3Sc3ccccc32)C1 (stereo not drawn)
active: [6] -0.214%
inactive: [1] 88.9% | [2] 111% | [3] 86.3% | [4] 91.5% | [5] 101% | [7] 86.2% | [8] 90.7% | [9] 69% | [10] 84.6% | [11] 92.4% | [12] 38% | [13] 79.8% | [14] 59.5% | [15] 91.4% | [16] 89.2% | [17] 95.7% | [18] 86.3% | [19] 88.6% | [20] 73.6%

O=S(=O)(O)c1cnccn1
inactive: [1] 97.6% | [2] 104% | [3] 101% | [4] 71.6% | [5] 123% | [6] 94.2% | [7] 96% | [8] 73.9% | [9] 97.8% | [10] 107% | [11] 110% | [12] 106% | [13] 108% | [14] 108% | [15] 114% | [16] 102% | [17] 101% | [18] 97.2% | [20] 100%

O=C(Nc1ccc(Cl)c(Cl)c1)OCc1ccco1
active: [7] 5.5%
inactive: [1] 58.5% | [2] 63.9% | [3] 56.6% | [4] 49.3% | [5] 26.4% | [6] 58.9% | [8] 34.9% | [9] 57.5% | [10] 64.8% | [11] 54.8% | [12] 15.8% | [13] 68.6% | [14] 52.2% | [15] 56% | [16] 47.8% | [17] 31.6% | [18] 41.8% | [19] 62.6% | [20] 44.9%

Reference: PubChem BioAssay (NCI)
